Test results reported in PubChem BioAssay AID1259400 (National Center for Advancing Translational Sciences (NCATS), 2018).
Among all 350,000 compounds or so, about 2,100 (0.6%) were called active. Inconclusive results (about 1%) are left out.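 How the source made its calls: active means activity change of -60% or lower, but not beyond a set lower limit; inconclusive means change between -60% and -40%, or beyond the set limit; inactive means change above -40%.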 Only a selection was taken, and actives are over-represented in it overall.

target: Relaxin receptor 1 (Homo sapiens) (UniProt Q9HBX9); assay: qHTS Assay for Antagonists of the Relaxin Receptor RXFP1; conditions: HEK293-RXFP1, relaxin-stimulated cAMP HTRF, 30 min; at 57.5 µM; active compounds read low
Sequence (Q9HBX9 whole entry, looked up): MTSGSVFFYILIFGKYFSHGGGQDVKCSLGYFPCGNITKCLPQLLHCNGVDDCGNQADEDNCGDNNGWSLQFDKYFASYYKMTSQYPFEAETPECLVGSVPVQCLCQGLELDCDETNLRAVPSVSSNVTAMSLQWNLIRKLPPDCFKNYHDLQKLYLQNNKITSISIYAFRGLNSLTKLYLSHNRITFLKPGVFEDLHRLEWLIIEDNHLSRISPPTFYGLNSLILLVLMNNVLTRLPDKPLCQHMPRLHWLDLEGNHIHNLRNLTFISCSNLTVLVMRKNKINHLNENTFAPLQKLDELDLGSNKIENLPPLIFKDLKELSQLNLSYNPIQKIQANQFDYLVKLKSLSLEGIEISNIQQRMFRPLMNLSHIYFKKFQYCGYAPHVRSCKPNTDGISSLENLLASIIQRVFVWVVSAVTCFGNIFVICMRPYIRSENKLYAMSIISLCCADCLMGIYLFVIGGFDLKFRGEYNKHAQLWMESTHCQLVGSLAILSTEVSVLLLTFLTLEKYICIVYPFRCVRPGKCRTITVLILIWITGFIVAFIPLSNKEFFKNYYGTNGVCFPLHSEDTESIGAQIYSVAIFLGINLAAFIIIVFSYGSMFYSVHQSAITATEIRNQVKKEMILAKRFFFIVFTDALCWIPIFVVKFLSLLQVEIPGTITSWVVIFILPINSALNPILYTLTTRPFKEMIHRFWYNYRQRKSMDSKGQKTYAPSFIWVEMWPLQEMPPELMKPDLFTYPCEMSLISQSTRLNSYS
Text: The relaxin hormone is involved in the variety of biological functions in normal tissues and diseases. The role of relaxin is well-established in female reproduction and parturition, mammary gland and endometrial development, maintenance of myometrial quiescence during pregnancy. Relaxin signaling through its G protein-coupled receptor (GPCR) RXFP1 results in ECM remodeling through regulation of collagen deposition, cell invasiveness, proliferation and overall tissue homeostasis. […] Recombinant human relaxin (rhRlx) is currently being tested in clinical trials as a protective agent in congestive heart failure, in treating severe preeclampsia, and as an anti-fibrotic agent in various organs. […] Upon relaxin binding RXFP1 activation leads to the activation of adenylate cyclase (AC) via G?s. cAMP will activate PKA, which phosphorylates many signaling proteins. Thus, detection of cAMP increase is an easy and reliable indication of relaxin receptor activation. To screen for antagonists of the relaxin receptor, a HEK293T cell line stably transfected with RXFP1 was used. RXFP1 activation by relaxin in presence of various concentrations of tested compounds was assayed by changes in cAMP levels as detected with a time-resolved fluorescence energy transfer (TR-FRET) cAMP detection kit.
For the primary screening, we used HTRF(R) (Homogenous Time-Resolved Fluorescence) cAMP HiRange assay (Cisbio Bioassays, 62AM6PEJ). Presence of cAMP in the cell lysate disrupts binding between the Cryptate-labeled anti-cAMP and d2-labeled cAMP pair, leading to a decrease in TR-FRET signal. The libraries were screened at two doses (57microM and 11microM), followed by a confirmation of the hits at 7-point serial dilution in the range of final concentrations [57microM - 78nM]. Data were normalized to the controls for basal activity (buffer only) and 100% activity (5 nM porcine relaxin). The EC50 values were determined from concentration-response data modeled with the standard Hill equation. NCGC Assay Protocol Summary: HiHEK (Hawaiian HEK293 LGR7 stably transfected with human RXFP1) were grown in the following media: DMEM+10%FBS+Pen/Strep + Geneticin (1mg/ml). For the assay, the cells were seeded in DMEM+Pen/Strep (with no serum & selective antibiotics) at 2,100 cells/ 3microl/well with MultiDrop Combi dispenser (Thermo Scientific, Logan, UT) onto white tissue culture treated solid bottom1536-well plates (Greiner #789173-F) and allowed to attach/recover overnight at 37 degrees C, 5% CO2. Next, 23nl/well of compound solutions in DMSO were transferred into wells with a pintool (Kalypsis, San Diego, CA). […] EC80 (relaxin at 50pM final concentration) was dispensed to the rest of the plate except columns 1&2 which were used as a negative control (EC0, buffer only), 1microl/well also. The cells were stimulated by relaxin in the presence of compounds for 30 minutes at 37 degrees C, 5% CO2. The detection reagents were prepared individually by dilution in Lysis buffer (supplied with the assay kit) just prior to dispensing. 1microl/well of cAMP-d2 and 1microl/well anti-cAMP-Eu3+-Cryptate antibodies were added simultaneously with BioRAPTR FRDtrade mark Workstation (Beckman Coulter). The plates were incubated at ambient temperature for 30 minutes and, then, FRET signal was read on Envision plate reader (PerkinElmer, Waltham, MA), at wavelengths 340nm (excitation), 615nm & 665nm (emission of donor and acceptor channels respectively).
On the % scale 0 is the no-effect control and ±100 the full control effect.

Row | SMILES | activity change, negative = inhibition
1 | O=C1NC(=O)C(Cc2ccccc2)C(=O)N1 | 13.2% (inactive)
2 | O=C1NC(=O)N(c2ccccc2)C(=O)/C1=C/c1ccc([N+](=O)[O-])s1 | -11.7% (inactive)
3 | CCC1(CC(C)c2ccccc2)C(=O)NC(=O)NC1=O (stereo not given) | -60.5% (active)
4 | CC(=CCOc1ccc2ccc(=O)oc2c1)C1=CC(=O)C(C)(C)O1 | 1.36% (inactive)
5 | CCCCCCCCCCCCn1ccc(=N)cc1 | -73.7% (active)
6 | Cc1cccc(N2C(=O)NC(=O)/C(=C\c3cnn(-c4ccccc4)c3)C2=O)c1 | -97.1% (active)
7 | O=c1c2ccccc2nc(CBr)n1-c1ccc(Cl)cc1 | 8.62% (inactive)
8 | CO[C@]12CC[C@@]3(C[C@@H]1[C@](C)(O)C(C)(C)C)[C@@H]1Cc4ccc(O)c5c4[C@@]3(CCN1CC1CC1)[C@H]2O5 | -34% (inactive)
9 | C[C@H]1CN([C@@H](C)CO)C(=O)CCCn2nncc2CO[C@H]1CN(C)C(=O)Oc1cccc2ccccc12 | 3.41% (inactive)
10 | C[C@H]1CN([C@@H](C)CO)C(=O)CCCn2nncc2CO[C@H]1CN(C)C(=O)Oc1ccccc1 | -9.78% (inactive)
11 | COc1cccc(N2C(=O)NC(=O)/C(=C\c3cn(C)c4ccccc34)C2=O)c1 | 1.09% (inactive)
12 | O=S(=O)(O)C(F)(F)C(F)(F)C(F)(F)C(F)(F)F | 19.3% (inactive)
13 | COC(=O)C1=C(c2ccc(OCc3ccccc3)cc2)C[C@@H]2CC[C@H]1N2C(=O)NCc1ccc(Cl)cc1 | -0.858% (inactive)
14 | CCCOC(=O)c1cncn1C(C)c1ccccc1 (stereo not given) | 12.5% (inactive)
15 | CCCCC1C(=O)NC(=O)N(C2CCCCC2)C1=O (stereo not given) | -10.8% (inactive)
16 | Cc1cc(/C=C2/C(=O)NC(=O)N(Cc3ccco3)C2=O)c(C)n1-c1ccc(C(=O)O)cc1 | 7.49% (inactive)
17 | O=C1NC(=O)N(Cc2ccco2)C(=O)/C1=C\c1ccc(-c2ccc(F)cc2)o1 | -116% (active)
18 | O=C1NC(=O)N(Cc2ccco2)C(=O)/C1=C\c1cccn1CCOc1ccccc1 | 2.7% (inactive)
19 | CC(c1ccccc1)(c1ccccc1)c1ccncc1 | -80.6% (active)
20 | COc1ccc(C2C=C(C)Oc3c2c(=O)oc2ccccc32)cc1OC (stereo not given) | -2.25% (inactive)
21 | O=C1NC(=O)C(CCOc2ccccc2)(CCc2ccccc2)C(=O)N1 | 1.73% (inactive)
22 | CC1=C(C(=O)O)N2C(=O)[C@@H](N)[C@H]2SC1 | 7.08% (inactive)
23 | CC1N=C(N)OC1c1ccccc1 (stereo not given) | 7.33% (inactive)
24 | c1cc2c(c(NC3=NCCCS3)c1)CCCC2 | 4.47% (inactive)
25 | Cc1ncoc1C(=O)NCC1=C(c2cccc3ccccc23)C[C@@H]2CC[C@H]1N2Cc1ccco1 | -0.31% (inactive)
